Calls of active or inactive are those of the source.

These results are taken from PubChem BioAssay.

Assay [1] can be described thus: compounds binding Alexa647 anti-His antibody – biochemical, small-molecule microarray, 635 nm fluorescence, artefact control for SMM control protein annotation, primary screen (AID 1128).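 Note: score merges feature fluorescence with signal-to-noise for each printed compound spot.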 Particulars: higher = more signal.
Assay [2] deals with Human papillomavirus type 1a E7 protein (residues 1-88). Briefly: HPV1a E7 small-molecule binders, primary screen, biochemical, small-molecule microarray, residues 1-88, 635 nm (AID 1129). Particulars: small-molecule microarray binding, fluorescence 635 nm; higher = more signal.
Assay [3] has as its target Focal adhesion kinase 1 (Homo sapiens) (UniProt Q05397). Briefly: PTK2 protein binding on printed compound slides – biochemical, small-molecule microarray, 635/667 nm fluorescence, BSA, DTT, primary screen (AID 1130).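 Note: composite of spot emission at 667 nm and signal to noise over triplicate slides.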 The following applies: 635 nm fluorescence, higher = more signal.
Assay [4] concerns Fibrinogen (Alexa647-labelled). Briefly: Alexa647-fibrinogen binding to printed small molecules – biochemical, small-molecule microarray, 635/667 nm fluorescence, artefact control for SMM control-protein annotation, profiling panel (AID 1131).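 Note: z-score merges 667 nm fluorescence with per-spot signal-to-noise over triplicate slides.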 The following applies: fibrinogen-A647 binding fluorescence, higher = more signal.
In assay [5] the target is Follistatin (Homo sapiens) (UniProt P19883). In words: FST protein binding to printed compounds – biochemical, small-molecule microarray, 635/667 nm fluorescence, primary screen (AID 1132). The following applies: 635 nm fluorescence, higher = more signal.
Chain of Follistatin (Homo sapiens) (P19883 whole entry, looked up): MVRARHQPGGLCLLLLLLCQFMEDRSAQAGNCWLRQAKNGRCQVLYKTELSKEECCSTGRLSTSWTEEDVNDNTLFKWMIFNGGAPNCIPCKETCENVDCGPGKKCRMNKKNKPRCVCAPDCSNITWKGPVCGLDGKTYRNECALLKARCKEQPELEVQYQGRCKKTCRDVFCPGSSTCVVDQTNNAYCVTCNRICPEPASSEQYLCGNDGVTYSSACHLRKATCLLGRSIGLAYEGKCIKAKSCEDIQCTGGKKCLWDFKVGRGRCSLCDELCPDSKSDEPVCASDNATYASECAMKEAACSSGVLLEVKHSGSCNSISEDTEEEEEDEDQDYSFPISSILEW
Assay [6] deals with Fibroblast growth factor 2 (Homo sapiens) (UniProt P09038). In words: basic fibroblast growth factor binding to printed compounds – biochemical, small-molecule microarray, 635/667 nm fluorescence, primary screen (AID 1133). The following applies: FGF2, fluorescence 635/667, higher = more signal.
Chain of Fibroblast growth factor 2 (Homo sapiens) (P09038 whole entry, looked up): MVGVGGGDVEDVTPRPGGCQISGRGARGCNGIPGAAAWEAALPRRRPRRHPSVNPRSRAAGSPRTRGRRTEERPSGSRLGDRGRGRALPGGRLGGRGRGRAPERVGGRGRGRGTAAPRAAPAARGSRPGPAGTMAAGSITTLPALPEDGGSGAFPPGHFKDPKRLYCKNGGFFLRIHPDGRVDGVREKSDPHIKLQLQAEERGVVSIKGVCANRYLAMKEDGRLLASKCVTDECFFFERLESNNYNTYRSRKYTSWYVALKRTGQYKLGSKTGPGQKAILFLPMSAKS
Assay [7] in a line: JC-1 mitochondrial potential readout, lung cancer cells – cell-based, A549, JC-1 fluorescence, basal, 24 h, 100 nL, profiling panel (AID 1138).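 Note: A549 lung adenocarcinoma cells under basal conditions with no added stimulus; test concentration not given here.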 Particulars: higher = more signal.
The subject of a further assay is Lefty1. Briefly: Lefty1 protein binding to printed compounds – biochemical, small-molecule microarray, 635/667 nm fluorescence, primary screen (AID 1139). Particulars: fluorescence 635/667, higher = more signal.
Assay [8] relates to wheat germ agglutinin (Triticum aestivum), Alexa647-labelled. In words: Alexa647-WGA lectin binding to printed small molecules – biochemical, small-molecule microarray, 635/667 nm fluorescence, artefact control for SMM control-protein annotation, profiling panel (AID 1140).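 Note: score merges 667 nm feature emission with signal to noise over triplicate slides.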 Particulars: WGA-A647 binding, 635 nm fluorescence, higher = more signal.
In assay [9] the target is Luciferin 4-monooxygenase (Photinus pyralis) (UniProt P08659). In words: inhibition of purified Photinus pyralis luciferase – biochemical, luminescence, purified enzyme, 2006 set, primary screen (AID 1141).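 Note: cell-free assay with purified firefly luciferase at 100 ng per well in PBS; test concentration not given here.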 The following applies: purified firefly luciferase, SteadyGlo luminescence, 30 min; higher = more signal, called active from +8 up or from −8 down.
Chain of Luciferin 4-monooxygenase (Photinus pyralis) (P08659 whole entry, looked up): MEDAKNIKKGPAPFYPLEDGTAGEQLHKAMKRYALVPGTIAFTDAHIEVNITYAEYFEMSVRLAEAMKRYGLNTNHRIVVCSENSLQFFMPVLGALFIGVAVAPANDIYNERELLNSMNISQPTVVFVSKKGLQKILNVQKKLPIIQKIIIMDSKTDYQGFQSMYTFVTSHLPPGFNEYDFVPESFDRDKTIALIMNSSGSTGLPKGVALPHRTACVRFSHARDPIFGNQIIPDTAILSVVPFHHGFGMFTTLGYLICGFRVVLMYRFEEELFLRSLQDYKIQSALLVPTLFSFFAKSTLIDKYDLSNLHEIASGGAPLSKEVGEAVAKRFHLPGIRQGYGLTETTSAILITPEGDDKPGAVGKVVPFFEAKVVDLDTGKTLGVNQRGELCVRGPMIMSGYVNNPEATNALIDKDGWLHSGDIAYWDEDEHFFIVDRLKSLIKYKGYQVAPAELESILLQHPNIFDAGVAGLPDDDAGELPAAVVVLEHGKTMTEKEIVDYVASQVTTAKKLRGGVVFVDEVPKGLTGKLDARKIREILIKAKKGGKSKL

Chain of Focal adhesion kinase 1 (Homo sapiens) (Q05397 whole entry, looked up): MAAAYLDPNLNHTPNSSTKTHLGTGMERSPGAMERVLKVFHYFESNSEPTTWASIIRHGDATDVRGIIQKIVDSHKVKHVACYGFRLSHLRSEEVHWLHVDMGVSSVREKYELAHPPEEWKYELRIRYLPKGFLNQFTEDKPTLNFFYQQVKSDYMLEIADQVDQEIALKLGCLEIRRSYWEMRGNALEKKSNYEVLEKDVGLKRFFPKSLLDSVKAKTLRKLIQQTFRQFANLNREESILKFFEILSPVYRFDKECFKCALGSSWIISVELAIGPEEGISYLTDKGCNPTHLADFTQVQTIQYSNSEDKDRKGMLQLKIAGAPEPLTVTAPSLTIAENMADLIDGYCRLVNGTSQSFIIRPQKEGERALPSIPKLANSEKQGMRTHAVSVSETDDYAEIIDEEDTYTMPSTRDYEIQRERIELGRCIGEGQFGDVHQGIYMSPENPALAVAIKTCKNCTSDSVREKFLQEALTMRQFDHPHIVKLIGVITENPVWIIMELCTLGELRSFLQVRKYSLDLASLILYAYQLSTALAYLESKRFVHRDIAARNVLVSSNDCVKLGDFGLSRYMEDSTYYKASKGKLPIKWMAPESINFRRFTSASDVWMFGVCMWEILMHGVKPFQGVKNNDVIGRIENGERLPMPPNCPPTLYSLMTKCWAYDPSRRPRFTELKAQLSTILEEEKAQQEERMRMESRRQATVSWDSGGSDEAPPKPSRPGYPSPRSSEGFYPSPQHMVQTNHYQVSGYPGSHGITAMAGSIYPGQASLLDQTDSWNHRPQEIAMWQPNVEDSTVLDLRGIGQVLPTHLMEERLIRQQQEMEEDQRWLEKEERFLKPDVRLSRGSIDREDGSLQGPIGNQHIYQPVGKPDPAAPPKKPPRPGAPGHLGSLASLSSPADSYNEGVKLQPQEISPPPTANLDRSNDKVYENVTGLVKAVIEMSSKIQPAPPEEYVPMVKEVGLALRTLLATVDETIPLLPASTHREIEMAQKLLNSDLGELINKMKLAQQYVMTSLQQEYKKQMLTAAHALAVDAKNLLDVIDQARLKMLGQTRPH

For `C=C(COC)C(=O)CC[C@@H](OC(C)=O)c1cccc(OCCO)c1`, the composite z-score in assay [1] is 0.0219; in assay [2], -1.04; in assay [3] it was -0.653; in [4], 0.567; in assay [5], 1.09; in assay [6], 1.48. Also, the values for the composite z-score (in the assay with Lefty1; in assay [8]) were 0.146 and 0.0226, respectively. The figures for the z-score in [7] and in assay [9] were 0.655 and -1.76 (inactive), respectively.
`CO[C@H]1O[C@H](CO)[C@@H](OC(=O)CCc2ccccc2)[C@@H]2OC(=O)[C@@H](Cc3ccccc3)C/C=C/C[C@H](Cc3ccccc3)C(=O)O[C@@H]12`: the composite z-score in assay [1] is 0.623; in [2], 1.03; in assay [3] it was 0.178; in assay [4], 0.28; in assay [5], 1.28; in assay [6], 1.31. Moreover, the composite z-score in the assay with Lefty1 is 0.396; in [8] it was 0.0856. For the same compound, the z-score in assay [7] was 2.11; in [9] it was 0.769 (inactive).
With `CCOC(=O)C[C@H]1[C@H](OC(=O)Cc2ccc3c(c2)OCO3)[C@@H](NC(=O)c2ccc3ccccc3n2)c2cc(OCCCO)ccc2N1C(=O)c1ccc2ccccc2n1`, the composite z-score in assay [1] is 0.267; in [2] it was 0.496; in [3], 0.629; in assay [4] it was 0.913; in assay [5] it was 0.497; in assay [6], 0.13. Also, the composite z-score was 0.37 with Lefty1 and 0.754 in [8]. Also, the z-score is 3.18 in [7] and -1.83 (inactive) in [9].
Take `COC(=O)[C@@]1(Cc2ccc(F)cc2)[C@H]2c3cc(C(=O)N(C)C)n(Cc4ccc(OC(F)(F)F)cc4)c3C[C@H]2CN1C(=O)c1ccccc1`: the composite z-score in assay [1] is 0.348; in assay [2], 0.626; in [3], 0.0291; in [4], 0.572; in assay [5], 0.216; in [6] it was 0.016. Further, the composite z-score with Lefty1 is -0.182; in [8] it was 0.341. The z-score in [7] is 0.561; in [9], 1.6 (inactive).
In the case of `COC(=O)[C@@]1(Cc2ccc(OC)cc2)[C@H]2c3cc(C(=O)N(C)C)n(Cc4ccc(OC(F)(F)F)cc4)c3C[C@H]2CN1C(=O)c1ccccc1`, the composite z-score was -0.399 in [1]; 0.299 in assay [2]; 1.14 in assay [3]; 0.808 in [4]; -0.295 in assay [5]; -0.555 in assay [6]. Further, the figures for the composite z-score (with Lefty1; in assay [8]) were -0.878 and 0.0102, respectively. Also, the z-score in assay [7] is 0.517; in assay [9], 0.86 (inactive).
Take `O=C(NCCN1CCOCC1)[C@@H]1c2ccccc2C(=O)N(Cc2ccccc2Cl)[C@H]1c1ccc(CO)cc1`: the composite z-score in [1] was -1.29; in assay [2], -0.867; in assay [3], 0.0685; in assay [4], -0.542; in assay [5], -0.163; in assay [6], -0.976. In addition, the composite z-score with Lefty1 is -1.19; in assay [8], 0.0616. The z-score in [7] is 1.79; in assay [9] it was 0.645 (inactive).
For the compound `COc1ccccc1CN1C(=O)c2ccccc2[C@](Cc2ccccc2I)(C(=O)O)[C@@H]1c1ccc(CO)cc1`, the composite z-score in [1] came to 1.76; in [2] it was 1.21; in [3] it was 0.758; in assay [4], 0.809; in assay [5] it was 1.26; in assay [6], 1.33. For the same compound, the composite z-score in the assay on Lefty1 was 0.74; in [8], 0.762. The z-score in assay [7] was 0.227; in assay [9], -1.01 (inactive).
Turning to `C=CCOC(=O)[C@@]1(Cc2ccccc2)C[C@H]2CO[C@H](c3ccc(OC)cc3)N2C1=O`, the composite z-score is 0.848 in assay [1]; 0.191 in [2]; 0.575 in assay [3]; 0.494 in assay [4]; 0.3 in assay [5]; 0.186 in assay [6]. In addition, the values for the composite z-score (in the assay with Lefty1; in [8]) were 0.55 and 0.133, respectively. Also, the z-score is 0.272 in assay [7] and -0.0402 (inactive) in assay [9].
As for `COCCOC(=O)N1C(=O)[C@@]2(c3ccccc31)[C@H](c1ccc(O)cc1)N1[C@H](c3ccccc3)[C@H](c3ccccc3)OC(=O)[C@H]1[C@@H]2C(=O)N1CCN(c2ncccn2)CC1`, the composite z-score in assay [1] was 0.682; in [2], 1.14; in assay [3] it was 0.666; in [4], 0.244; in assay [5] it was 1.04; in [6], 1.43. Moreover, the composite z-score in the assay with Lefty1 came out at 0.806; in [8] it was 0.026. Besides, the z-score in assay [7] was -0.727; in assay [9] it was 0.504 (inactive).
As for `C=CCNC(=O)[C@@H]1[C@H]2C(=O)O[C@H](c3ccccc3)[C@H](c3ccccc3)N2[C@H](c2ccc(O)cc2)[C@@]12C(=O)N(C(=O)OCCOC)c1ccc(C#CC3=CCCCC3)cc12`, the composite z-score in assay [1] is 1.11; in assay [2] it was 1.19; in assay [3] it was 0.664; in assay [4] it was 0.708; in [5] it was 1.27; in assay [6] it was 1.54. In addition, the composite z-score in the assay with Lefty1 amounted to 0.701; in assay [8] it was 0.729. For the same compound, the z-score in assay [7] was -0.22; in assay [9], -0.959 (inactive).
For the compound `C=C(/C(=C/C[C@H](OC(=O)c1ccncc1)c1ccc(CO)o1)c1cnc2ccccc2c1)C(C)C`, the composite z-score worked out at 1.29 in assay [1]; 1.19 in assay [2]; 0.0621 in [3]; 0.866 in assay [4]; 1.31 in [5]; 1.18 in assay [6]. In addition, the composite z-score in the assay on Lefty1 was determined as 1.34; in assay [8], 1.08. In addition, the z-score was 0.909 in assay [7] and -2.9 (inactive) in [9].
As for `O=c1cccc(-c2ccc([N+](=O)[O-])cc2)o1`, the composite z-score in assay [1] was 0.504; in assay [2] it was 0.963; in [3], 0.21; in assay [4] it was -0.301; in assay [5], 1.28; in assay [6] it was 1.05. Further, the composite z-score was determined as 1.4 in the assay with Lefty1 and 0.301 in assay [8]. The values for the z-score in assay [7] and in assay [9] were -0.233 and 1.68 (inactive), respectively.
With `COc1ccc(CCNC(=O)[C@@]2(c3ccc([N+](=O)[O-])cc3)CC(=O)N(C3CCCCC3)[C@@H]2c2ccc(CO)cc2)cc1`, the composite z-score was found to be 1.84 in [1]; 1.22 in [2]; 0.757 in [3]; 0.393 in [4]; 0.695 in assay [5]; 0.373 in [6]. The composite z-score is -0.381 in the assay on Lefty1 and 0.793 in assay [8]. For the same compound, the z-score in [7] is 2.09; in [9], -1.74 (inactive).
Turning to `COc1ccc([Si](C)(C)[C@@H]2[C@@H](CC(=O)N3Cc4ccccc4C[C@H]3CO)O[C@]3(C(=O)N(Cc4ccc(N5C(=O)c6cccc7cccc5c67)cc4)c4ccccc43)[C@H]2C)cc1`, the composite z-score is 0.0827 in assay [1]; 1.18 in assay [2]; 0.949 in assay [3]; 0.706 in [4]; 1.33 in [5]; 1.59 in assay [6]. In addition, the composite z-score in the assay with Lefty1 worked out at 1.11; in [8], 0.323. For the same compound, the z-score was 1.2 in [7] and -1.05 (inactive) in [9].
